Several values for one entry are separate records, joined by “and”; a condition that tells them apart may be missing. Identical values can stand only once. Records with an inconclusive call do not appear. The source holds several records for some structures; these can differ, active in one and inactive in another. Activity calls are given as the source filed them. Rule for the calls, unless noted: active = hit-call score of the fitted dose curve at least 0.9, where 1 is the maximum; inactive = score below 0.9.
Legend:
[1] = ATG_PBREM_CIS: Attagene CIS-FACTORIAL HepG2 Assay for human Phenobarbital-responsive Enhancer Module (PBREM) (AID 2282955); conditions: HepG2 PBREM cis-reporter, Attagene multiplexed transcription; actives raise or lower the signal
Procedure, shortened: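 Transfected liver-derived HepG2 cells exposed 24 h; PBREM reporter transcript quantified via RT-PCR and capillary electrophoresis, with activity in either direction referenced to DMSO.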

[2] = biological target: Paired box protein Pax-6 (Homo sapiens) (UniProt P26367); assay: ATG_Pax6_CIS: Attagene CIS-FACTORIAL HepG2 Assay for human Paired Box 6 (PAX6) (AID 2282956); conditions: HepG2 CIS-FACTORIAL PAX6 reporter transcription, RNA readout; actives raise or lower the signal
Chain of Paired box protein Pax-6 (Homo sapiens) (P26367 whole entry, looked up): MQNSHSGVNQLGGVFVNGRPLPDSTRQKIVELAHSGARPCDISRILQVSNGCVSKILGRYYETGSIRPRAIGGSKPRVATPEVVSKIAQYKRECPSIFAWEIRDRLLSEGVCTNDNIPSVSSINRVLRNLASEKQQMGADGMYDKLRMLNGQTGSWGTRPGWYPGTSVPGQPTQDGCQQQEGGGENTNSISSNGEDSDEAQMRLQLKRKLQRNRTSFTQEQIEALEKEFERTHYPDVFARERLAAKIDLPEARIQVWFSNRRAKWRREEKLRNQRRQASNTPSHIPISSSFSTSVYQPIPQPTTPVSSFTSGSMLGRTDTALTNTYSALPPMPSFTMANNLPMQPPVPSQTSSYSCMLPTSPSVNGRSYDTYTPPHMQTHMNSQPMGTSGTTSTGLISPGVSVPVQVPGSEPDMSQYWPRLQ
Procedure, shortened: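 Values derive from bidirectional curve fitting of reporter mRNA signal relative to DMSO. HepG2 cells bearing transfected cis-regulated MRTUs were exposed for 24 h; transcripts were read by RT-PCR and capillary electrophoresis.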

[3] = ATG_PXRE_CIS: Attagene CIS-FACTORIAL HepG2 Assay for human Pregnane X Receptor Element (PXRE) (AID 2282957); conditions: HepG2 Attagene CIS-FACTORIAL PXRE reporter, mRNA; actives raise or lower the signal
Procedure, shortened: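 Reporter transcripts under endogenous PXR-responsive cis-regulation quantified from total RNA of transfected HepG2 cells 24 h post-dosing, via RT-PCR with fluorescent primer extension and capillary electrophoresis. Gain or loss of signal fitted against DMSO baseline.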

[4] = ATG_PPRE_CIS: Attagene CIS-FACTORIAL HepG2 Assay for human Peroxisome Proliferator-activated Response Element (PPRE) (AID 2282958); conditions: HepG2 PPRE cis-element reporter, Attagene transcription factor profiling; actives raise or lower the signal
Procedure, shortened: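 Measured endpoint: PPRE-controlled reporter mRNA, detected by RT-PCR and capillary electrophoresis fluorescence, from transiently transfected HepG2 cells 24 h after dosing. Curves fitted in both directions using DMSO baseline.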

[5] = ATG_Sox_CIS: Attagene CIS-FACTORIAL HepG2 Assay for human SRY-box transcription factor (SOX) (AID 2282960); conditions: HepG2 Attagene cis-factorial SOX reporter, mRNA; actives raise or lower the signal
Procedure, shortened: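 Gain- or loss-of-signal endpoint, fitted bidirectionally with DMSO as negative control. Based on reporter mRNA from transfected HepG2 cells harvested 24 h post-treatment and quantified via RT-PCR and capillary electrophoresis.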

[6] = biological target: Transcription factor Sp1 (Homo sapiens) (UniProt P08047); assay: ATG_Sp1_CIS: Attagene CIS-FACTORIAL HepG2 Assay for human Specificity Protein 1 (Sp1) (AID 2282961); conditions: HepG2 Sp1 cis-reporter transcription, actives raise or lower the signal
Chain of Transcription factor Sp1 (Homo sapiens) (P08047 whole entry, looked up, the tested form may be a part): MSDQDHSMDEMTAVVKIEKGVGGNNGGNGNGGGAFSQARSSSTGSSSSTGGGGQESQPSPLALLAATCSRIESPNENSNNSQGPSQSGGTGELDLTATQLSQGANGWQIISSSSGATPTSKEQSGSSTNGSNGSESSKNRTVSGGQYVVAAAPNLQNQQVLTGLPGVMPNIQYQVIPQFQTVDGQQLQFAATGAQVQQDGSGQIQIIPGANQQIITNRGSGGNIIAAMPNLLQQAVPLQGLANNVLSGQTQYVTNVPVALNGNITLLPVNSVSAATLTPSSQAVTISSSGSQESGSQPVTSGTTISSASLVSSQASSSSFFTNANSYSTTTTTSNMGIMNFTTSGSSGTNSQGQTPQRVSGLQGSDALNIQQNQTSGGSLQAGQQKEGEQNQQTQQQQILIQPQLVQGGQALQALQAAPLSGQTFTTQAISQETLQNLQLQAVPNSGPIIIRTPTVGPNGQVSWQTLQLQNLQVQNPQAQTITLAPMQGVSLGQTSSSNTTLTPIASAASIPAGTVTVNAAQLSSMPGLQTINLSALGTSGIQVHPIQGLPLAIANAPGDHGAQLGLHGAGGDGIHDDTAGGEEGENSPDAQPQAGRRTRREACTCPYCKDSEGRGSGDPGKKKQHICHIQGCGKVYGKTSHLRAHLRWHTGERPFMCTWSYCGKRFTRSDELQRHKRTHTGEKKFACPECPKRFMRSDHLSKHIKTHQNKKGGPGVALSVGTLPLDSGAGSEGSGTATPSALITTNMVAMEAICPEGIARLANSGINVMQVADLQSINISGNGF
Procedure, shortened: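 Endpoint reflects endogenous Sp1 transcriptional activity, not an exogenous fusion protein: HepG2 cells with transfected cis-regulated reporters, 24 h dosing, RT-PCR/capillary electrophoresis mRNA read-out, DMSO-normalised bidirectional fit.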

[7] = ATG_SREBP_CIS: Attagene CIS-FACTORIAL HepG2 Assay for human Sterol Regulatory Element Binding (SREBP) (AID 2282962); conditions: HepG2 Attagene cis-factorial SREBP reporter, mRNA; actives raise or lower the signal
Procedure, shortened: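 Values derive from bidirectional curve fitting with DMSO as baseline. The underlying measurement is reporter mRNA from cis-element-regulated units in transiently transfected HepG2, quantified by RT-PCR and capillary electrophoresis after 24 h exposure.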

[8] = biological target: Signal transducer and activator of transcription 3 (Homo sapiens) (UniProt P40763); assay: ATG_STAT3_CIS: Attagene CIS-FACTORIAL HepG2 Assay for human Signal Transducer and Activator of Transcription 3 (STAT3) (AID 2282963); conditions: HepG2, Attagene cis-factorial STAT3 reporter transcription; actives raise or lower the signal
Chain of Signal transducer and activator of transcription 3 (Homo sapiens) (P40763 whole entry, looked up, the tested form may be a part): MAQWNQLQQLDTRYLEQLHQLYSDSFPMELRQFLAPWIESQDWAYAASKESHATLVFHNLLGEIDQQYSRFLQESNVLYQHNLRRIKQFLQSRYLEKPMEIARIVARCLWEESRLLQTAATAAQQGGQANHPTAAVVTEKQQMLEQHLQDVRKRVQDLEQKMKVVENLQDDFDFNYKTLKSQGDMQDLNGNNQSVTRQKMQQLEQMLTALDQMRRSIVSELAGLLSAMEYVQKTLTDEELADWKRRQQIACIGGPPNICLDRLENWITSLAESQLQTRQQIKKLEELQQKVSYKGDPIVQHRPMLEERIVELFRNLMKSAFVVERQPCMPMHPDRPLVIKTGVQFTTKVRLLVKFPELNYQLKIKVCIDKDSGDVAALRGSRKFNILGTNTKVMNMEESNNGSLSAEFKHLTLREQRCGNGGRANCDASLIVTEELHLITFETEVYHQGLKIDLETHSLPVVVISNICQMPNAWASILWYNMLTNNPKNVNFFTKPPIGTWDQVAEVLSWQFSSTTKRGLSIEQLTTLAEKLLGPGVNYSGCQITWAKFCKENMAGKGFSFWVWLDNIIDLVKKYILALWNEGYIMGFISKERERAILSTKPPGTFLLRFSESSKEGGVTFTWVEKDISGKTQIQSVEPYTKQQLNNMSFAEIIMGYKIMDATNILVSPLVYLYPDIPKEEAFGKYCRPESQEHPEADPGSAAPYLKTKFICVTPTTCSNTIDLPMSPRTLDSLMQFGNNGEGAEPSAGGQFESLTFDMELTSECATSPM
Procedure, shortened: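 Readout: fluorescent reporter mRNA fragments resolved by capillary electrophoresis. Setup: HepG2 transfected with MRTUs reporting endogenous transcription-factor activity, dosed 24 h. Gain or loss of signal fitted bidirectionally against DMSO control.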

[9] = ATG_TA_CIS: Attagene CIS-FACTORIAL HepG2 Assay for human TA Basal Promoter (AID 2282964); conditions: HepG2 Attagene CIS-factorial TA basal promoter reporter; actives raise or lower the signal
Procedure, shortened: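 Transfected HepG2, 24 h compound exposure; RNA → RT-PCR → FAM primer extension → HpaI cut → CE fluorescence. Gain/loss-of-signal fitted against DMSO negative control. Background-control readout.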

[10] = ATG_TCF_b_cat_CIS: Attagene CIS-FACTORIAL HepG2 Assay for human T-Cell-Factor with beta-catenin (TCF/b-cat) (AID 2282965); conditions: HepG2 TCF/beta-catenin cis-reporter transcription, actives raise or lower the signal
Procedure, shortened: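 HepG2, transient MRTU transfection, cis-element-driven reporters (endogenous TFs). 24 h compound exposure. Readout: reporter mRNA by RT-PCR + 6-FAM primer extension, HpaI digest, capillary electrophoresis. Gain/loss fit vs DMSO baseline.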

[11] = ATG_TAL_CIS: Attagene CIS-FACTORIAL HepG2 Assay for human TAL Basal Promoter (AID 2282966); conditions: HepG2 Attagene cis-factorial TAL promoter reporter; actives raise or lower the signal;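 note: background control endpoint measuring basal TAL promoter reporter mRNA not a specific factor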
Procedure, shortened: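 Background-control endpoint: basal TAL promoter reporter transcripts in transiently transfected HepG2, measured 24 h after dosing. Read-out by RT-PCR with fluorescent primer extension and capillary electrophoresis; gain or loss of signal fitted relative to DMSO.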

[12] = ATG_TGFb_CIS: Attagene CIS-FACTORIAL HepG2 Assay for human Transforming Growth Factor (TGF) (AID 2282967); conditions: HepG2 Attagene CIS TGFb reporter, mRNA transcription; actives raise or lower the signal
Procedure, shortened: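 Readout: fluorescently labeled reporter cDNA fragments resolved by capillary electrophoresis after RT-PCR. Transfected HepG2 cells dosed for 24 h; endogenous TF activity at TGFB1-linked cis element; gain or loss fitted relative to DMSO.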

[13] = ATG_VDRE_CIS: Attagene CIS-FACTORIAL HepG2 Assay for human Vitamin D Receptor Element (VDRE) (AID 2282968); conditions: HepG2 VDRE cis-reporter transcription, actives raise or lower the signal
Procedure, shortened: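 Transient MRTU transfection of HepG2, 24 h compound exposure. Readout: reporter transcripts via RT-PCR and capillary electrophoresis, fluorescence. Bidirectional fit vs DMSO.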

[14] = biological target: Nuclear receptor subfamily 1 group I member 3 (Homo sapiens) (UniProt Q14994); assay: ATG_CAR_TRANS: Attagene TRANS-FACTORIAL HepG2 Assay for human Constitutive Androstane Receptor (CAR) (AID 2282969; active = hit-call score of the fitted dose curve at least 0.9, where 1 is the maximum;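 note: activators raise reporter mRNA above DMSO so AC50 marks induction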); conditions: HepG2 Attagene TRANS-FACTORIAL CAR reporter
Chain of Nuclear receptor subfamily 1 group I member 3 (Homo sapiens) (Q14994 whole entry, looked up, the tested form may be a part): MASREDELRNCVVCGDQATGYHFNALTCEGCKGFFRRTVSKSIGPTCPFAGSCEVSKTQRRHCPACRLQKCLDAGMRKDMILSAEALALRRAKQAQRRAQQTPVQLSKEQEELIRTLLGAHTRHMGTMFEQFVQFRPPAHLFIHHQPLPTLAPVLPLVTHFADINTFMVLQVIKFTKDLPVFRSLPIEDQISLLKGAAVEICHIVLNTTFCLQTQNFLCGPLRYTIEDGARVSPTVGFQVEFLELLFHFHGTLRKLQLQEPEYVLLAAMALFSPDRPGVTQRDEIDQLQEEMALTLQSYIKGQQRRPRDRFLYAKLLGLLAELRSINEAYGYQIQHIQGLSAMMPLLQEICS
Procedure, shortened: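 Transiently transfected HepG2, multiplex TRANS reporters (CAR-Gal4 chimera driving GAL4-UAS reporter). 24 h dosing. Readout: reporter transcript by RT-PCR + capillary electrophoresis, fluorescence intensity; positive direction vs DMSO.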

[15] = biological target: Estrogen receptor (Homo sapiens) (UniProt P03372); assay: ATG_ERa_TRANS: Attagene TRANS-FACTORIAL HepG2 Assay for human Estrogen Receptor alpha (ERa) (AID 2282970; active = hit-call score of the fitted dose curve at least 0.9, where 1 is the maximum); conditions: HepG2 Attagene TRANS ERa GAL4 reporter, mRNA
Chain of Estrogen receptor (Homo sapiens) (P03372 whole entry, looked up, the tested form may be a part): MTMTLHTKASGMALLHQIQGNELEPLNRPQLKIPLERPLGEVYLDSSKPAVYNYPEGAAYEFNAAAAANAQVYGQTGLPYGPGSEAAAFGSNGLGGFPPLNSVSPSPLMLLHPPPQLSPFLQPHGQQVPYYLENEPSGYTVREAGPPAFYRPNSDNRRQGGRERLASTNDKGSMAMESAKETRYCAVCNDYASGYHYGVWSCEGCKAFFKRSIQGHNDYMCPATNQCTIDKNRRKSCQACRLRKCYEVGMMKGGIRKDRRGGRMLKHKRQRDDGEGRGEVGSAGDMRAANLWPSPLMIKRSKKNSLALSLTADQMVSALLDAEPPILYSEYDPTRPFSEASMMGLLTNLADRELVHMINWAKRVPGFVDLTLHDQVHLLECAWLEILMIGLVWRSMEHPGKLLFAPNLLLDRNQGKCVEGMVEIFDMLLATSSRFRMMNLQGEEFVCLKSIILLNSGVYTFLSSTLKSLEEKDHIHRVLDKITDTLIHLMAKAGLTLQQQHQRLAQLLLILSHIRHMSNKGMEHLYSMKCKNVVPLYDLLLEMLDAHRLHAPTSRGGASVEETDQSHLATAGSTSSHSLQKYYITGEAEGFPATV
Procedure, shortened: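 Reporter transcripts were measured 24 h after dosing by RT-PCR with fluorescent primer extension and capillary electrophoresis. The system is transiently transfected HepG2 expressing exogenous NR-Gal4 chimeras driving GAL4-UAS reporters; DMSO is the baseline.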

[16] = biological target: X-box-binding protein 1 (Homo sapiens) (UniProt P17861); assay: ATG_Xbp1_CIS: Attagene CIS-FACTORIAL HepG2 Assay for human X-box Binding Protein 1 (XBP1) (AID 2282972); conditions: HepG2 XBP1 cis-element reporter, Attagene multiplex; actives raise or lower the signal
Chain of X-box-binding protein 1 (Homo sapiens) (P17861 whole entry, looked up): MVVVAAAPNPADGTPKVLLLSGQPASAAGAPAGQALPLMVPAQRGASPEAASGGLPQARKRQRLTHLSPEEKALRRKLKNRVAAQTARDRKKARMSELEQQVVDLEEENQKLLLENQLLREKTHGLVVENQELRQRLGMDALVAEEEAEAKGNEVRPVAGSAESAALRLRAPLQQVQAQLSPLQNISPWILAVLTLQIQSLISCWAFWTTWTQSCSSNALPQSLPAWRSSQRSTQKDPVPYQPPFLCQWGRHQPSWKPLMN
Procedure, shortened: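 Human hepatoma HepG2, cis-element reporter system, 24 h treatment; mRNA quantified by RT-PCR/CE fluorescence; fit relative to DMSO.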

[17] = ATG_M_19_TRANS: Attagene TRANS-FACTORIAL HepG2 Assay for M19 Transcription Factor (Internal Marker) (AID 2282974; active = hit-call score of the fitted dose curve at least 0.9, where 1 is the maximum); conditions: HepG2 Attagene TRANS-FACTORIAL M19 internal marker reporter
Procedure, shortened: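 Using RT-PCR and capillary electrophoresis, reporter mRNA from transiently transfected human HepG2 cells was quantified following 24 h exposure; activity was fitted in the positive direction against DMSO.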

[18] = ATG_GAL4_TRANS: Attagene TRANS-FACTORIAL HepG2 Assay for GAL4 (Internal Marker) (AID 2282976; active = hit-call score of the fitted dose curve at least 0.9, where 1 is the maximum); conditions: HepG2 Attagene TRANS GAL4 internal marker reporter
Procedure, shortened: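 In transfected human HepG2 liver cells dosed 24 h, GAL4 reporter mRNA serves as a baseline marker. Detection by RT-PCR with fluorescent capillary electrophoresis, activity fitted upward relative to DMSO.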

[19] = ATG_RORE_CIS: Attagene CIS-FACTORIAL HepG2 Assay for human RAR-related Orphan Receptor Element (RORE) (AID 2282959); conditions: HepG2 Attagene cis-factorial RORE reporter, mRNA; actives raise or lower the signal
Procedure, shortened: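 Transiently transfected HepG2 reporter cells were treated 24 h. Reporter transcripts were detected by RT-PCR and capillary electrophoresis, with bidirectional fitting against DMSO.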

[20] = biological target: Steroid hormone receptor ERR1 (Homo sapiens) (UniProt P11474); assay: ATG_ERRa_TRANS: Attagene TRANS-FACTORIAL HepG2 Assay for human Estrogen-Related Receptor alpha (ERRa) (AID 2282971; active = hit-call score of the fitted dose curve at least 0.9, where 1 is the maximum); conditions: HepG2 Attagene TRANS reporter, ERRa transactivation
Chain of Steroid hormone receptor ERR1 (Homo sapiens) (P11474 whole entry, looked up, the tested form may be a part): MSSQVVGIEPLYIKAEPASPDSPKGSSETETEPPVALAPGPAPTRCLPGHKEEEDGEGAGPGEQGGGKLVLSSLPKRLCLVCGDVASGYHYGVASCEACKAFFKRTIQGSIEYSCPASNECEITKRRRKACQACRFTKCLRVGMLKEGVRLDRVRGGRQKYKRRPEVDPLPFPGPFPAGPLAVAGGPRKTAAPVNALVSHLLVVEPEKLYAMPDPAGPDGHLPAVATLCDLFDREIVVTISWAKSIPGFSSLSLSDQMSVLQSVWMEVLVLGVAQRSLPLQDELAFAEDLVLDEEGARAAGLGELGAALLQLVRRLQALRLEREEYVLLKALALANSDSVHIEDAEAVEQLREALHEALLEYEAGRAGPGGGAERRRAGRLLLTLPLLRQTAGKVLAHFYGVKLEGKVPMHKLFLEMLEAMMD
Procedure, shortened: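 Reporter transcripts from ERRa-Gal4 chimera activity measured in transiently transfected human HepG2 cells 24 hours after dosing, using RT-PCR with 6-FAM primer extension, HpaI digestion and capillary electrophoresis; DMSO is baseline.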

Measured: AC50

CC(=O)S[C@@H]1CC2=CC(=O)CC[C@]2(C)[C@H]2CC[C@@]3(C)[C@@H](CC[C@@]34CCC(=O)O4)[C@H]12
active: [3] 7.65 µM [middle of 4 runs] | [4] 2.4 µM | [6] 26.3 µM and 4.58 µM | [7] 100 µM | [8] 178 µM | [9] 182 µM | [10] 39.1 µM | [13] 25 µM [middle of 4 runs] | [16] 38.7 µM and 21.9 µM and 4.9 µM
inactive: [1] | [2] | [3] | [4] | [5] | [6] | [7] | [8] | [9] | [10] | [11] | [12] | [13] | [14] | [15] | [16] | [17] | [18]

CCOC(=O)NCCOc1ccc(Oc2ccccc2)cc1
active: [1] 50 µM | [3] 10 µM | [4] 8.06 µM | [19] 13.3 µM | [13] 27.4 µM | [15] 13.8 µM
inactive: [2] | [5] | [6] | [7] | [8] | [9] | [10] | [11] | [12] | [14] | [20] | [16] | [17]

CC(C)CCCCCCc1ccc(O)cc1
inactive: [1] | [4] | [19] | [5] | [6] | [7] | [8] | [9] | [10] | [11] | [12] | [13] | [14] | [16] | [17] | [18]
active: [1] 15.8 µM | [3] 2.88 µM [middle of 4 runs] | [4] 11.1 µM | [5] 17.8 µM and 17.5 µM | [6] 19.4 µM and 16.2 µM | [7] 20.2 µM | [9] 20.3 µM | [10] 15.2 µM and 16.8 µM and 17.4 µM | [13] 2.96 µM and 11.1 µM and 10.3 µM | [15] 735 nM [middle of 4 runs] | [16] 16.6 µM and 19.4 µM and 18.5 µM

COC(=O)c1ccccc1S(=O)(=O)NC(=O)Nc1nc(OC(F)F)cc(OC(F)F)n1
inactive: [1] | [2] | [4] | [19] | [5] | [6] | [7] | [8] | [9] | [10] | [11] | [12] | [13] | [14] | [15] | [16] | [17]
active: [3] 33.2 µM

CCCCOC(=O)C(C)Oc1ccc(Oc2ccc(C(F)(F)F)cn2)cc1 (configuration not stated)
active: [3] 56.4 µM | [4] 50 µM
inactive: [1] | [19] | [5] | [6] | [7] | [8] | [9] | [10] | [11] | [12] | [13] | [14] | [15] | [16] | [17]

O=C(c1ccc(O)cc1O)c1ccc(O)cc1O
active: [4] 28.4 µM | [10] 53.5 µM | [15] 827 nM [middle of 4 runs]
inactive: [1] | [2] | [3] | [4] | [5] | [6] | [7] | [8] | [9] | [10] | [11] | [12] | [13] | [14] | [16] | [17]

Cc1nn(C)c(Oc2ccccc2)c1C=NOCc1ccc(C(=O)OC(C)(C)C)cc1
inactive: [5] | [7] | [8] | [9] | [10] | [11] | [15] | [20] | [17]
active: [3] 1.15 µM | [4] 0.0423 µM | [6] 21.2 nM | [12] 3.15 µM | [13] 0.698 µM | [16] 38.6 nM

From PubChem BioAssay (EPA / NIEHS)
